Bioassay records as filed in PubChem BioAssay.
KKLEB cytotox – reduces viability of KKLEB cystic fibrosis airway cells | KKLEB CF airway cells viability, ATPlite luminescence, overnight; active compounds read low; cells stimulated with P. aeruginosa culture filtrate | activity change (cytotoxicity), % at 5 µM | hit rate 0.36% among 360,000 | AID 602141;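 active means corrected activity change at or below -50% at 5 µM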
HIF-2a block – HIF-2a inhibition. inhibition, % at 18.8 µM. 786-0 RCC cells HIF-2a reporter, luciferase luminescence, overnight. hit rate 0.72% among 360,000. AID 624352;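 active means inhibition of the luminescence signal of 40% or more relative to plate controls, in a single-dose primary screen at 18.75 µM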
Peg3 prom inh – inhibitors of Peg3 promoter | HeLa PEG-Prom luciferase reporter, luminescence, overnight | inhibition, % at 20 µM | hit rate 1.7% among 360,000 | AID 588405;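 active means inhibition of at least 50% at 20 µM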
Shn3 inh set2 – Schnurri-3 reporter inhibition in Clone20 osteoblasts; Clone20 osteoblast Shn3 3'UTR firefly luciferase, 24 h; inhibition, % at 12.5 µM; hit rate 0.52% among 360,000; AID 588674;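 active means mean inhibition of at least 75% with every replicate also reaching 75%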;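 further: 0% = median of neutral control wells and 100% = pilot-screen positive control compound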
CF NFkB inh – blocks PAF-induced NF-kB reporter in cystic fibrosis cells. hit rate 0.86% among 360,000. KKLEB NF-kB-GFP reporter, GFP fluorescence overnight. AID 588850. inhibition, % at 5 µM;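 active means at least 50% inhibition at 5 µM, scaled per plate between neutral and stimulator controls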;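 further: PAF is a Pseudomonas aeruginosa culture filtrate used as stimulus; plate controls were PAF-stimulated DMSO wells for no effect and unstimulated DMSO wells for full effect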
Numbers without * were called inactive; ? = inconclusive; · = no result given. A selection: hits, their analogues and other compounds. The true share with any hit is near 2.6%.

SMILES	KKLEB cytotox	HIF-2a block	Peg3 prom inh	Shn3 inh set2	CF NFkB inh
Cc1c(CCOC(=O)CC23CC4CC(CC(C)(C4)C2)C3)sc[n+]1CC(=O)c1ccccc1	-7.2	-12.2	84.5*	57.7	23.2
CC(OC(=O)c1ccc(Cl)c([N+](=O)[O-])c1)C(=O)N1CCN(Cc2ccccc2)CC1 (stereo not drawn)	2.4	24.6	78.3*	14.7	13.9
O=C(c1ccc(COc2c(F)c(F)c(F)c(F)c2F)o1)N1CCN(Cc2ccc3c(c2)OCO3)CC1	1.3	23.8	21.3	15.6	-5.7
CNS(=O)(=O)c1cccc(C(=O)OCc2cc(C(C)=O)ccc2OC)c1	-12.8	1.4	8.5	81.8*	3.4
O=C(/C=C/c1ccccc1)c1ccc2c3c(cccc13)CC2	-18.5	-319.9	59.8*	-25.3	-14.3
COc1ccccc1C1(O)CCN(C(=O)c2cccs2)CC1	-7.4	19.9	11.9	-1.6	10.0
O=S(=O)(CCSc1ccccn1)c1nc2ccccc2s1	-35.0	16.8	59.6*	13.2	32.4
Oc1c(C(Nc2ccccn2)c2ccccn2)ccc2cccnc12 (stereo not drawn)	-15.5	-16.7	54.3*	84.1	-4.5
CSc1nc(NCCN(C)C)c2sc3nc(-c4ccco4)c4c(c3c2n1)CCC4	2.7	19.0	106.1*	-9.6	4.0
Cc1ccc(-c2nc3ccccc3[nH]2)cc1NC(=O)c1sc2cc(Cl)ccc2c1Cl	2.1	-76.1	82.8*	-14.5	-18.9
O=C(CCl)c1cc2c3c(c1)CC(=O)N3CCC2	8.6	-6.9	81.0*	8.2	19.6
CC(CCC(=O)O)C1CC[C@@]2(C)C3C(=O)CC4C(C)(C)C(O)CC[C@]4(C)C3C(=O)C[C@]12C (stereo partly drawn)	-2.9	8.0	16.2	-0.7	-0.5
O=C(N/N=C/c1ccccn1)c1cc(-c2ccccc2)nc2ccccc12	-5.8	8.3	65.5*	4.3	3.3
N#Cc1ccsc1NC(=O)c1cccc([N+](=O)[O-])c1	-5.6	-15.2	-38.5	19.1	15.7
COC[C@@H]1CCCN1[C@H]1CS(=O)(=O)N[C@@H]1COCc1ccccc1	-8.2	-0.8	0.6	-14.4	-2.3
Cc1cccc(CSc2nc(N)c(C#N)c(-c3cccs3)c2C#N)c1	-20.4	24.6	63.0*	47.3	18.8
Cc1cc(C)n2nc(SCc3nnc(-c4ccccc4Br)o3)nc2n1	8.1	17.2	4.9	-16.2	-20.3
CCOc1ccccc1NC(=O)C(=O)N/N=C/c1cc(Br)ccc1O	-21.0	-0.6	52.6*	90.8*	31.1
Cc1ccc(S(=O)(=O)N(CC(=O)NCc2ccncc2)Cc2ccc(F)cc2)cc1	10.7	-4.2	5.7	42.2	-16.7
Cc1cc(Br)c(OCc2ccc(C(=O)N/N=C/c3ccc[nH]3)cc2)c(Br)c1	-84.7*	7.6	99.6*	97.1*	71.1*
Cn1c(=O)c(C(=O)NNC(=O)c2cccc(Cl)c2)c(O)c2ccccc21	-23.9	12.6	63.6*	3.5	72.8*
Cc1cc2nc(-c3ccc(=O)[nH]c3)n(Cc3ccccc3)c2cc1C	-4.9	-46.1	-40.6	-33.9	-19.6
CC(CCc1ccccc1)NC(=O)c1ccccc1 (stereo not drawn)	-1.9	-21.2	-7.9	10.1	10.3
CN(C(=S)NC(=O)CCCOc1ccc(Cl)cc1Cl)c1ccccc1	-2.1	-31.6	-25.4	-6.1	2.0
CCCn1ncc(CN2CCC(C(=O)Nc3cccc(-c4cccc(F)c4)c3)CC2)c1C	-8.0	23.0	60.1*	33.1	-8.0
SMILES	KKLEB cytotox	HIF-2a block	Peg3 prom inh	Shn3 inh set2	CF NFkB inh
COc1cc(/C=N/NC(=O)c2[nH]nc3c2CCc2ccccc2-3)ccc1O	8.3	-1.8	-1.2	-19.3	-48.9
CCOc1ccc(C(=O)CCC(=O)N2CCN(c3ncccn3)CC2)cc1	8.0	9.8	8.4	11.6	7.4
CC1(C(=O)Nc2cccc(C#N)c2)CCN1C(=O)C1(c2ccccc2)CC1 (stereo not drawn)	6.5	12.0	2.7	17.2	-1.4
O=C(CCn1cccn1)N1CCCC(Nc2ccc(F)c(F)c2)C1 (stereo not drawn)	-9.7	5.8	3.3	-6.0	-5.7
CCCCCc1ccc(OCCC[n+]2ccccc2)c(CCCCC)c1	-91.1*	31.9	106.6*	?	84.7*
Cc1c(CCOC(=O)c2ccccc2)sc[n+]1CC(=O)c1ccc(Br)cc1	-11.0	-10.9	-41.3	3.1	4.2
CC1CNCCN1S(=O)(=O)c1cccc2cnccc12 (stereo not drawn)	-9.4	22.3	-11.1	76.1	37.5
